# Reference: PubChem BioAssay
# For part of these data: Measured potencies and affinities stand elsewhere. Active and inactive are the calls of the source. Unless noted, the rule behind the calls is not given here.
# Columns and labels:
# [1] = target: Cell division control protein 42 homolog (Homo sapiens) (UniProt P60953); assay: activated mutant Cdc42 GTP-binding inhibitors, dose response, biochemical, multiplex bead flow cytometry, Bodipy-FL-GTP (AID 1333;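 active = fitted half-maximal concentration within the tested dose range, moderate curve steepness, a statistically real signal drop, and little compound fluorescence or tag-binding interference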)
# Chain of Cell division control protein 42 homolog (Homo sapiens) (P60953 whole entry, looked up): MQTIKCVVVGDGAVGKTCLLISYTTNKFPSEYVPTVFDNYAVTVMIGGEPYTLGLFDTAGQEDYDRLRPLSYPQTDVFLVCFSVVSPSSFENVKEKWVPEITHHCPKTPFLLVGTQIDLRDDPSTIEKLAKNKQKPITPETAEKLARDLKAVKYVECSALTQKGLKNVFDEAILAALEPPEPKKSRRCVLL
# [2] = target: Cell division control protein 42 homolog (Homo sapiens) (UniProt P60953); assay: wildtype Cdc42 GTP-binding inhibitors, dose response, biochemical, multiplex bead flow cytometry, Bodipy-FL-GTP (AID 1334;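 active = fitted half-maximal concentration within the tested range, moderate curve steepness, significant signal drop, and little compound fluorescence or bead-linkage interference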); details: bead-based flow cytometry, Bodipy-FL-GTP binding to GST-Cdc42; at 100 µM (top of the series) unless noted
# [3] = target: GTPase HRas (Homo sapiens) (UniProt P01112); assay: inhibitors of GTP binding to wildtype Ras, dose response, biochemical, multiplex bead flow cytometry (AID 1335;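 active = fitted half-maximal concentration within 10 nM to 100 µM, steepness 0.5 to 2, significant signal drop, low assay interference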); details: bead-based flow cytometry, Bodipy-GTP binding to GST-Ras; at 100 µM (top of the series) unless noted
# Chain of GTPase HRas (Homo sapiens) (P01112 whole entry, looked up): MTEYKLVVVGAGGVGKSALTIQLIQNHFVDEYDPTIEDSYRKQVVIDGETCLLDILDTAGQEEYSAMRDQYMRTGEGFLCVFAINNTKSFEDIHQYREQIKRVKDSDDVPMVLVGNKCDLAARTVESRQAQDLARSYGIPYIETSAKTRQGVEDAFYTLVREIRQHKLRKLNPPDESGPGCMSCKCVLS
# [4] = tested on: Ras-related protein Rab-7a (dog), GTP binding; assay: Rab7 GTP binding inhibitors, potency, dose response, biochemical, wildtype, multiplex bead flow cytometry (AID 1336)
# [5] = target: Ras-related C3 botulinum toxin substrate 1 (Homo sapiens) (UniProt P63000); assay: wildtype Rac1 GTP binding inhibitors, dose response, biochemical, multiplex bead flow cytometry (AID 1340;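 active = dose curve with midpoint inside tested range, moderate steepness, plateau gap beyond fit error, low compound glow and bead-link interference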); details: GST-Rac1 beads, Bodipy-FL-GTP binding; at 100 µM (top of the series) unless noted
# [6] = target: GTPase HRas (Homo sapiens) (UniProt P01112); assay: activated Ras mutant GTP binding inhibitors, dose response, biochemical, multiplex bead flow cytometry (AID 1341;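 active = dose-response curve with midpoint inside the tested range, moderate steepness, significant amplitude and little compound fluorescence or bead-attachment interference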;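 note: GST-tagged constitutively activated Ras mutant immobilized on beads and multiplexed with other GTPases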)
Structure (SMILES),outcome [1],"fluorescence, percent of control (lower = inhibition) [2]","GTP binding, percent of control [3]",outcome [4],"GTP binding signal, raw median fluorescence (lower = inhibition) (MCF (arbitrary fluorescence units)) [5]",outcome [6]
Cc1cc(C)n2nc(C(=O)Nc3ccc(S(=O)(=O)N4CCCC4)cc3)nc2n1,inactive,37%,82.5%,inactive,257,inactive
COc1cc2[nH]c(=S)nc(NC3CCCCCC3)c2cc1OC,inactive,26.4%,60.9%,inactive,148,inactive
COC(CNC(=O)C1CCCN1C(=O)OCc1ccccc1)OC (stereo not given),inactive,46.2%,90.5%,inactive,333,inactive
Cc1ccc(/C=C(\CCC(=O)O)c2nc3ccccc3s2)cc1[N+](=O)[O-],inactive,24.9%,70.3%,inactive,216,inactive
CCCCCCNc1cc2n(c(=O)n1)CCc1cc(OC)c(OC)cc1-2,inactive,44.7%,104%,inactive,128,inactive
CCOC(=O)Cn1nnnc1C(CC)N(Cc1cccs1)Cc1cc2cc(C)ccc2[nH]c1=O (stereo not given),inactive,96.4%,186%,inactive,194,inactive
CC(C)CCn1c(CN2CCN(Cc3ccccc3)CC2)nc2c1c(=O)n(C)c(=O)n2C,inactive,89.2%,165%,inactive,178,inactive
O=C(c1nnsc1S(=O)(=O)c1ccc(Cl)cc1)N1CCOCC1,inactive,39.7%,77.4%,inactive,289,inactive
CCOc1ccccc1C1C(C(=O)OC)=C(N)OC2=C1C(=O)CCC2 (stereo not given),inactive,90%,149%,inactive,184,inactive
COc1ccc(C(=O)N[C@H](C(=O)OCc2cc(=O)oc3cc(C)ccc23)C(C)C)cc1,inactive,50.4%,63.8%,inactive,202,inactive
Cc1sc2nc3c(SC(C)C(=O)O)cc(C(=O)c4ccccc4O)cn3c(=O)c2c1C (stereo not given),inactive,29.3%,72.1%,inactive,186,inactive
NS(=O)(=O)c1cccnc1Nc1c(Cl)cccc1Cl,inactive,90.6%,152%,inactive,187,inactive
Cc1n[nH]c(=S)c2nn(-c3ccccc3)c(C)c12,inactive,47.4%,63.6%,inactive,188,inactive
Cc1sc2ncnc(Sc3ccccc3C(=O)O)c2c1C,inactive,103%,117%,inactive,84.4,inactive
N#Cc1ccc(OCc2ccc(C(=O)O)o2)cc1,inactive,63.6%,87.2%,inactive,37.7,inactive
CCCCOc1cccc(C#CC(=O)c2ccc([N+](=O)[O-])cc2)c1,inactive,59.2%,182%,inactive,128,inactive
COc1ccccc1CNCc1ccc(C(=O)O)s1,inactive,64.5%,87.8%,inactive,33.8,inactive
Cc1nc(-c2ccccc2)sc1C(=O)NN,inactive,39.4%,82.3%,inactive,248,inactive
CCOC(=O)Cn1nnnc1CN(Cc1cccs1)Cc1cc2cc(C)cc(C)c2[nH]c1=O,inactive,81.6%,161%,inactive,171,inactive
O=C(O)c1ccc(CNCc2ccccc2Cl)s1,inactive,62%,86.6%,inactive,32.2,inactive
Cc1ccc(NC(=O)CS(=O)(=O)c2c[nH]c3ccccc23)c(C)c1,inactive,46%,62.9%,inactive,184,inactive
COc1cc2nc(=S)n(CCCN3CCOCC3)c(N)c2cc1OC,inactive,38.1%,79.4%,inactive,151,inactive
c1ccc(CN2CCN(CCOCCOc3cccc4ccccc34)CC2)cc1,inactive,28.9%,79%,inactive,234,inactive
Cc1ccc(OCc2ccc(C(=O)O)o2)cc1C,inactive,61.7%,90.6%,inactive,34.8,inactive
CN(/N=C/c1ccncc1)C1=NS(=O)(=O)c2ccccc21,inactive,53.9%,32.4%,inactive,181,inactive
COc1cc(/C=N/NC(=O)CSc2n[nH]c(=O)[nH]c2=O)cc(OC)c1O,inactive,36%,78.9%,inactive,178,inactive
CCOC(=O)c1nc(Nc2ccc(C(=O)OC)cc2)c2ccccc2n1,inactive,43.9%,115%,inactive,128,inactive
COc1ccc2c3c(cccc13)C(=O)N(O)C2=O,inactive,30.1%,69.8%,inactive,145,inactive
O=C(O)c1ccc2c3c(cccc13)C(=O)N(OS(=O)(=O)c1ccccc1)C2=O,inactive,33.5%,78.2%,inactive,191,inactive
Cc1ccc(-c2ccc(/C=C3\SC(N4CCOCC4)=NC3=O)o2)cc1,inactive,31.4%,71.6%,inactive,195,inactive
